{"source": "paper PMC9574860", "about": "“Chemical Toolkit for PARK7: Potent, Selective, and High-Throughput” (Journal of Medicinal Chemistry, 2022)", "note": "In all, about 7,900 compounds went through this assay and about 400 (5.1%) showed an effect of 50% or more. The full list was thinned out, with strong results kept by preference.", "data": [{"biological_target": "Parkinson's disease protein 7 (PARK7/DJ1) (human, UniProt Q99497)", "sequence (Q99497 whole entry, looked up, the tested form may be a part)": "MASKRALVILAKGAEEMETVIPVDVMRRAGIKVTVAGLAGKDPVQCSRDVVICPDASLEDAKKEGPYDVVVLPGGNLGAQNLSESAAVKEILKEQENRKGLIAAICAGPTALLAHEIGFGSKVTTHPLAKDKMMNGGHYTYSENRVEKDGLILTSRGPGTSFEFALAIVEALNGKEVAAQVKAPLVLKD", "test": "primary screen, percent inhibition; read as competition with a fluorescent probe by fluorescence polarization; higher = more effect of the substance", "conditions": "100 µM", "description": "The screen was conducted using the conditions as described above in 1536-well plates (Corning 3724) with a reaction volume of 8 μL per well. The compound library containing 7887 covalent fragments was purchased at Enamine Ltd. and received as 100 mM DMSO stocks in 384 well LDV Echo plates (Labcyte LP-0200). Stock solutions of 0.26 μM PARK7 and 80 nM JYQ-107 were prepared. Using a Labcyte Echo550 acoustic dispenser, 8 nL of the DMSO stock solution of the library compounds was transferred from the source plates into the empty 1536-well screening plates to obtain a 100 μM final compound concentration. Next, PARK7 (6 μL, final concentration 0.2 μM) was dispensed using a Biotek MultiflowFX liquid dispenser and incubated for 2 h, followed by dispensing the probe JYQ-107 (2 μL, final concentration 20 nM). After 2 h incubation, the FP signal was recorded on a BMG Labtech PHERAstar plate reader (λex/em 480/520 nm). The relative loss of FP signal compared with reference controls was used to calculate the remaining enzyme activity.", "units": {"Inhibition %": "%"}, "values": [{"smiles": "CC1CC1C(=O)N[C@H]1CC[C@@H](CS(=O)(=O)F)C1", "note": "(stereo in doubt)", "Inhibition %": 90.9}]}]}
